Source: PubChem BioAssay
Efflux pump mplx: antifungal efflux pump inhibition, Nile Red retention | S. cerevisiae Candida pump triplex | inhibition, % at 10 µM | 330,000 tested, 0.44% active | AID 485275;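 active = plate passing quality check with inhibition over a set limit, or well fluorescence over plate mean plus 4 SD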;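 note: Nile Red retained in pooled yeast measured as flow cytometry median fluorescence; higher means more Nile Red kept so more efflux inhibition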
Bfl-1 A1 inh: inhibitors of the anti-apoptotic protein A1, read as caspase activation; MEF A1-2A-BIM cells, Caspase-Glo 3/7 luminescence, 3 h; percent of clofoctol response, vehicle zero; caspase activation, % (concentration not given with the values); 330,000 tested, 0.066% active; AID 2462;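 active = over half of replicate activation scores above 10%, or exactly half above 10 with the replicate mean above 10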
ALR inh: inhibitors of human sulfhydryl oxidase ALR; P55789; purified ALR, DTT oxidation, H2O2 HRP-luminol luminescence; inhibition, % (concentration not given with the values); 290,000 tested, 3.8% active; AID 485317;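 active = mean replicate inhibition above about 79%, with every replicate also reaching it, limit read from the data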
AHR act: human AHR activation; P35869; AHR-responsive luciferase reporter cells, luminescence; activation, % at 5 µM; 320,000 tested, 2.5% active; AID 2796; in the data active = activation above about 47%
SUMO Mot1 rescue: SUMOylation pathway inhibition by Mot1-301 growth rescue. S. cerevisiae Mot1-301 growth rescue, ATP luminescence, 38.5C; percent above DMSO median, 100 means doubled. growth rescue, % at 18.8 µM. AID 2716. 320,000 tested, 1% active;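 active = every valid replicate shows activation above 250% relative to neutral control wells; inactive = the rest, any valid replicate at or below 250%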
VLA-4 inh: inhibition in a human VLA-4 binding assay; inhibition, % (about 7 µM as worked out from the volumes in the protocol); VLA-4 expressing cells, ligand binding flow cytometry; 330,000 tested, 0.2% active; in the data active = inhibition above about 50%
Hits are given with their value; . = inactive; / = no result shown. Sampled rows, rich in hits. Any-hit rate of the full collection: about 7.2%.

SMILES	Efflux pump mplx	Bfl-1 A1 inh	ALR inh	AHR act	SUMO Mot1 rescue	VLA-4 inh
COc1cc(C(=O)NCc2nnc(SCC(=O)Nc3cc(C)cc(C)c3)o2)cc(OC)c1OC	.	.	97	.	.	.
COCCN(C(=O)COC(=O)c1sccc1C)c1c(N)n(Cc2ccccc2)c(=O)[nH]c1=O	.	.	.	.	.	.
CC(NC(=O)CCNC(=O)c1ccc(C(C)(C)C)cc1)c1ccccc1 (centres undefined)	.	.	.	.	.	.
Cc1ccc(SCC(=O)Nc2ccc(F)cc2[N+](=O)[O-])cc1C	.	.	96	.	.	.
COc1ccc(CCNC(=O)CSc2ccc3ccccc3c2)cc1OC	.	.	99	.	.	.
O=C(c1ccc(Sc2ccc(F)cc2)c([N+](=O)[O-])c1)N1CCOCC1	.	.	.	.	.	.
CCN1CCS/C1=C/C=C/C1=[N+](CC)CCS1	.	.	97	.	.	.
Nn1c(SCC(=O)Nc2nccs2)nnc1-c1cccnc1	.	.	/	.	.	.
Cc1cccc(Nc2nc3ccccc3n3nnnc23)c1	.	.	.	.	.	.
CC(=O)NC(CC(=O)OCc1ccc([N+](=O)[O-])cc1)c1ccccc1 (centres undefined)	.	.	.	.	497	.
COc1ccccc1-c1nnc(SCC(=O)NC2CCCCC2)n1N	.	.	.	.	.	.
COCc1cc(C)nc2sc(C(=O)N3CCCC3)c(N)c12	.	.	.	75.8	.	.
O=C(O)/C=C/C(=O)Nc1ccc(Oc2ncnc3cc(Cl)ccc23)nc1	.	.	.	.	.	.
Cc1ccc(Nc2nc(N)c([N+](=O)[O-])c(N3CCCC(C)C3)n2)cc1C (centres undefined)	.	.	.	51	.	.
CCCn1c(=O)n(N)c2ccccc21	.	.	.	.	.	.
Oc1ccccc1-n1c(-c2ccccc2)ccc1-c1ccccc1	.	.	.	51	.	.
COc1ccc(-c2csc(=NCCO)n2-c2ccccc2)cc1	.	.	99	/	.	.
O=C(CSc1ncccn1)Nc1cccc2ccccc12	.	.	.	.	.	.
N#CC(C#N)=Cc1c[nH]c(=O)c(C#N)c1Nc1ccccc1	.	.	.	.	.	.
Cc1nc(CCNC(=O)C2CCC(=O)N(Cc3cccc(F)c3)C2)sc1C (centres undefined)	.	.	.	.	.	.
C/C(=N/NC(=O)CNC(=O)c1cccs1)c1ccco1	.	.	.	.	.	.
O=C1CSC(c2ccc([N+](=O)[O-])cc2)N1c1ccccc1 (centres undefined)	.	.	98	.	.	.
CCc1[nH]nc(C(=O)N2CCCC(Nc3cccc(F)c3)C2)c1C (centres undefined)	.	.	98.9	.	.	.
CCOc1ccc(-c2nnc3ccc(SCC(=O)Nc4nc5ccccc5s4)nn23)cc1	.	.	.	73	.	.
COCC(=O)Nc1cc(Cl)c(OC)cc1OC	.	.	.	.	/	.
SMILES	Efflux pump mplx	Bfl-1 A1 inh	ALR inh	AHR act	SUMO Mot1 rescue	VLA-4 inh
CCNC(=O)/C(=C\C=C\c1ccccc1)NC(=O)c1ccc(Br)o1	.	.	.	.	.	.
COc1ccc([N+](=O)[O-])cc1NC(=O)COC(=O)c1ccc(O)cc1	.	.	.	.	.	.
COc1ccc(NC2CCCN(C(=O)CSc3ccncc3)C2)cc1 (centres undefined)	.	.	99	.	.	.
CCN(CCNC(=O)C1CCN(Cc2nc(-c3cccc(Cl)c3)oc2C)CC1)c1ccccc1	.	.	99	.	.	.
O=C(N/N=C/c1ccc(-c2cccc([N+](=O)[O-])c2)o1)c1cccs1	.	.	.	.	.	.
O=C(Oc1coc(CSc2nnc(NC(=O)C3CC3)s2)cc1=O)c1c(F)cccc1F	.	.	96.5	.	.	.
NC(=O)Cc1ccc(Nc2nnc(-c3ccc(O)cc3)c3ccccc23)cc1	.	.	99.1	.	.	.
CCOc1cc(/C=N/Nc2nc(=O)[nH]nc2C)ccc1O	.	.	99	.	.	.
O=C(Nc1ccc(Br)cn1)c1cccc2ccccc12	.	.	.	70	.	.
CC1(C)CCC[C@]2(C)[C@H]3Cc4cc(O)ccc4O[C@]3(C)CC[C@@H]12	.	.	.	.	.	.
COCCCNC(=S)Nc1ccc2c(c1)OCCO2	.	.	/	.	.	.
O=C(Nc1ccc2c(c1)OCO2)c1cnn2cccnc12	.	.	.	108	.	.
O=C(N/N=C/c1ccc(Cl)c([N+](=O)[O-])c1)c1cc(-c2ccc3c4c(cccc24)CC3)n[nH]1	.	.	.	.	.	.
O=C(COC(=O)Cc1ccccc1F)Nc1ccc(SC(F)F)cc1	.	.	.	.	.	.
COc1ccnc(Nc2ccc(C)c(C)c2)c1C#N	.	.	.	.	.	.
CCC1CCCCN1CCCNC(=O)CS(=O)(=O)Cc1nc(-c2cccc(OC)c2)oc1C (centres undefined)	.	.	98.4	.	.	.
CN(C)CCN1C(=O)C2C(C(=O)Nc3cc(Cl)cc(Cl)c3)C3C=CC2(O3)C1C(=O)NC1CCCCC1 (centres undefined)	.	.	.	.	.	.
C/C=N/NC(=O)c1cc(Br)ccc1O	.	.	.	.	.	.
CCN1CCCC1CNC(=O)CCc1nnc(CCC2CCCCC2)o1 (centres undefined)	.	.	100.2	.	.	.
NC(=O)c1ccc(NC(=O)CSC(=O)c2ccccc2)cc1	.	.	99	.	.	.
CCOC(=O)c1c(C#N)c(SCC(=O)Nc2ccc(OC)cc2)nc2c1CN(CC)CC2	.	.	99	.	.	.
O=C(NCCc1c[nH]c2ccccc12)C(=O)NCC(c1ccco1)N1CCN(c2ccccc2F)CC1 (centres undefined)	.	.	.	.	.	.
CC(=O)/C(N=Nc1ccc2c(c1)OCCO2)=C(\C)O	.	.	.	.	.	.
COc1ccc(-c2nc(C)c(C(C)=O)n2O)cc1OC	.	.	.	48	.	.
COc1cc([N+](=O)[O-])ccc1NC(=O)Nn1cnnc1	.	.	.	.	.	.
COc1cc2c(cc1OC)CN(c1ccc(F)cc1[N+](=O)[O-])CC2	.	.	.	59.1	.	.
CCC1C(=O)N=C(SCC(=O)Nc2cccc3ccccc23)NC1=O (centres undefined)	.	.	99	.	.	.
O=C(N/N=C/c1cccnc1)c1cc(C2CC2)nc2ccccc12	.	.	.	48.1	.	.
CN(C)C(=C(C#N)C#N)N1CCN(c2ccc(Cl)cc2)CC1	.	.	.	68	.	.
